Measured values as given in PubChem BioAssay AID1159580 (chemical genetic matrix, 2015).
Where “and” joins values, the source holds several entries; their conditions need not be identical. Identical values can stand only once. Hit rate of the full screen: of about 5,500 compounds, about 2,000 (36%) were called active. Not shown: some 18% with an inconclusive outcome. No stated cut-off is given here; in the data, active means normalized growth mostly below about 0.91 (no sharp cut-off); inconclusive means no clear call, values can overlap the other calls; inactive means mostly above about 0.92. Some of the results follow.

Experiment: chemical genetic growth profiling, strain panel (AID 1159580);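 further: tested at 20 µM; growth read once vehicle control cultures reached saturation at 30 °C; 1 = growth at the plate median or of vehicle wells; lower values mean less growth of the strain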
Conditions: S. cerevisiae deletion strains, growth OD
[1] = locus YBR229C, strain ROT2, hits give low values
[2] = locus YDL101C, strain DUN1, hits give low values
[3] = locus YDR150W, strain NUM1, hits give low values
[4] = locus YHR030C, strain SLT2, hits give low values
[5] = locus YJR043C, strain POL32, hits give low values
[6] = locus YJR075W, strain HOC1, hits give low values
[7] = locus YLR039C, strain RIC1, hits give low values
[8] = locus YLR262C, strain YPT6, hits give low values
[9] = locus YPL241C, strain CIN2, hits give low values

Measured: normalized growth

CC1(C)CC23C(=O)CCC(O)C2(C)CCC13 (stereo not drawn)
inactive: locus YAL021C, strain ccr4, hits give low values 0.956 | locus YAL026C, strain drs2, hits give low values 0.989 | locus YAL030W, strain snc1, hits give low values 0.979 | locus YBL061C, strain skt5, hits give low values 0.99 | locus YBR009C, strain hhf1, hits give low values 1.02 | locus YBR021W, strain FUR4, hits give low values 0.995 | locus YBR023C, strain chs3, hits give low values 0.993 | locus YBR171W, strain sec66, hits give low values 0.974 | [1] 1.01 | locus YBR231C, strain swc5, hits give low values 1.01 | locus YBR279W, strain paf1, hits give low values 0.987 | locus YCL011C, strain gbp2, hits give low values 0.979 | locus YCL016C, strain dcc1, hits give low values 0.967 | locus YCL029C, strain bik1, hits give low values 1 | locus YCL069W, strain vba3, hits give low values 0.984 | locus YCR088W, strain abp1, hits give low values 0.985 | locus YDL005C, strain med2, hits give low values 0.97 | locus YDL035C, strain GPR1, hits give low values 1.01 | locus YDL040C, strain nat1, hits give low values 0.991 | locus YDL074C, strain BRE1, hits give low values 1.05 | [2] 1.04 | locus YDL185W, strain tfp1, hits give low values 1.01 | locus YDL192W, strain arf1, hits give low values 1 | locus YDR001C, strain nth1, hits give low values 0.986 | locus YDR069C, strain doa4, hits give low values 0.967 | locus YDR101C, strain arx1, hits give low values 0.983 | locus YDR137W, strain rgp1, hits give low values 0.974 | [3] 1 | locus YDR159W, strain sac3, hits give low values 0.988 | locus YDR162C, strain NBP2, hits give low values 1.01 | locus YDR195W, strain ref2 0.957 | locus YDR297W, strain sur2, hits give low values 1.01 | locus YDR318W, strain mcm21, hits give low values 1 | locus YDR334W, strain swr1, hits give low values 0.978 | locus YDR335W, strain msn5, hits give low values 0.989 | locus YDR388W, hits give low values 1.02 | locus YDR392W, strain spt3, hits give low values 0.939 | locus YDR502C, strain sam2, hits give low values 1.03 | locus YEL003W, strain gim4, hits give low values 0.989 | locus YEL037C, strain rad23, hits give low values 0.981 | locus YEL061C, strain CIN8 (second series), hits give low values 0.985 | locus YER015W, strain faa2, hits give low values 0.989 | locus YER016W, strain bim1, hits give low values 0.961 | locus YER110C, hits give low values 1.03 | locus YER111C, strain swi4, hits give low values 0.971 | locus YER155C, strain BEM2 (second series), hits give low values 0.985 | locus YER155C, strain BEM2, hits give low values 1 | locus YER167W, strain BCK2, hits give low values 0.997 | locus YFR010W, strain ubp6, hits give low values 1 | locus YGL078C, strain dbp3, hits give low values 1.02 | locus YGL086W, strain mad1, hits give low values 1.01 | locus YGL167C, strain pmr1, hits give low values 0.976 | locus YGL173C, strain kem1, hits give low values 0.978 | locus YGL227W, strain vid30, hits give low values 0.983 | locus YGL240W, strain doc1, hits give low values 1.01 | locus YGL248W, strain PDE1, hits give low values 1.06 | locus YGL253W, strain hxk2, hits give low values 0.984 | locus YGR135W, strain pre9, hits give low values 1.08 | locus YGR252W, strain gcn5, hits give low values 1.05 | locus YHR013C, strain ard1, hits give low values 0.952 | locus YHR027C, strain rpn1, hits give low values 0.987 | [4] 1 and 1.03 | locus YHR079C, strain IRE1 (second series), hits give low values 1.01 | locus YHR079C, strain IRE1, hits give low values 1.04 | locus YHR094C, strain hxt1, hits give low values 1.01 | locus YHR129C, strain ARP1, hits give low values 1.01 | locus YHR142W, strain chs7, hits give low values 0.96 | locus YHR200W, strain rpn10, hits give low values 1.02 | locus YIL066C, strain RNR3, hits give low values 1.01 | locus YIL073C, strain SPO22, hits give low values 1.08 | locus YIL125W, strain kgd1, hits give low values 0.998 | locus YIR030C, strain dcg1, hits give low values 1.02 | locus YJL092W, strain hpr5, hits give low values 0.994 | locus YJL095W, strain BCK1 (second series), hits give low values 0.98 | locus YJL095W, strain BCK1, hits give low values 1.1 and 1.04 | locus YJL115W, strain asf1, hits give low values 0.97 | locus YJL129C, strain trk1, hits give low values 0.955 | locus YJL134W, strain LCB3, hits give low values 1.01 | locus YJL154C, strain vps35, hits give low values 0.969 | locus YJL164C, strain tpk1, hits give low values 0.997 | locus YJL166W, strain qcr8, hits give low values 1.01 | locus YJL168C, strain set2, hits give low values 0.996 | locus YJL187C, strain SWE1 (second series), hits give low values 1.05 | [5] 0.983 | locus YJR066W, strain TOR1, hits give low values 0.972 | [6] 1.03 | locus YKL009W, strain mrt4, hits give low values 1.03 | locus YKL068W, hits give low values 1 | locus YKL085W, strain MDH1 (second series), hits give low values 1.01 | locus YKL085W, strain MDH1, hits give low values 1.01 | locus YKL160W, strain elf1, hits give low values 0.974 | locus YKL190W, strain CNB1, hits give low values 1.01 | locus YKR001C, strain vps1, hits give low values 1.04 | locus YKR026C, strain gcn3, hits give low values 0.99 | locus YKR091W, strain srl3, hits give low values 0.989 | locus YLL001W, strain dnm1, hits give low values 0.99 | locus YLL026W, hits give low values 0.994 | locus YLL041C, strain sdh2, hits give low values 0.985 | locus YLR027C, strain aat2, hits give low values 0.992 | [7] 1.13 | locus YLR058C, strain SHM2, hits give low values 1.03 | locus YLR102C, strain apc9, hits give low values 1 | locus YLR113W, strain HOG1, hits give low values 1.03 | locus YLR221C, strain rsa3, hits give low values 1.01 | locus YLR258W, strain gsy2, hits give low values 0.984 | locus YLR262C, strain YPT6 (second series), hits give low values 1.01 | [8] 1.07 | locus YLR268W, strain sec22, hits give low values 0.995 | locus YLR320W, strain mms22, hits give low values 0.997 | locus YLR330W, strain CHS5, hits give low values 1.02 | locus YLR342W, strain FKS1 (second series), hits give low values 1.01 | locus YLR342W, strain FKS1, hits give low values 0.977 | locus YLR357W, strain rsc2, hits give low values 0.956 | locus YLR370C, strain arc18, hits give low values 0.981 | locus YLR371W, strain rom2, hits give low values 0.995 | locus YLR384C, strain iki3, hits give low values 0.952 | locus YLR418C, strain cdc73, hits give low values 1.05 | locus YML016C, strain PPZ1, hits give low values 1.02 | locus YML032C, strain rad52, hits give low values 1.01 | locus YML120C, strain ndi1, hits give low values 0.984 | locus YML124C, strain tub3, hits give low values 1 | locus YMR058W, strain fet3, hits give low values 0.987 | locus YMR078C, strain ctf18, hits give low values 1.02 | locus YMR125W, strain sto1, hits give low values 0.986 | locus YMR129W, hits give low values 0.981 | locus YMR205C, strain PFK2, hits give low values 0.999 | locus YMR223W, strain ubp8, hits give low values 1.02 | locus YMR231W, strain pep5, hits give low values 0.991 | locus YMR307W, strain GAS1, hits give low values 1.08 | locus YNL067W, strain RPL9B, hits give low values 1.03 | locus YNL071W, strain lat1, hits give low values 0.991 | locus YNL183C, strain NPR1, hits give low values 0.973 | locus YNL209W, strain ssb2, hits give low values 0.988 | locus YNL233W, strain BNI4, hits give low values 1.06 | locus YNL248C, strain rpa49, hits give low values 0.951 | locus YNL250W, strain rad50, hits give low values 1.02 | locus YNL271C, strain bni1, hits give low values 0.999 | locus YNL298W, strain CLA4, hits give low values 1.01 | locus YNL307C, strain MCK1, hits give low values 1.02 | locus YNL322C, strain KRE1 (second series), hits give low values 1 | locus YNR049C, strain mso1, hits give low values 0.972 | locus YNR052C, strain pop2, hits give low values 1.03 | locus YOL012C, strain htz1 1.22 | locus YOL147C, strain pex11, hits give low values 1.02 | locus YOR001W, strain rrp6, hits give low values 1.02 | locus YOR061W, strain CKA2, hits give low values 1.01 | locus YOR069W, strain VPS5, hits give low values 1.01 | locus YOR070C, strain gyp1, hits give low values 0.987 | locus YOR080W, strain dia2, hits give low values 0.981 | locus YOR083W, strain WHI5, hits give low values 0.979 | locus YOR106W, strain vam3, hits give low values 0.962 | locus YOR136W, strain idh2, hits give low values 1.01 | locus YOR144C, strain elg1, hits give low values 1.01 | locus YOR184W, strain ser1, hits give low values 0.994 | locus YOR231W, strain MKK1, hits give low values 1.05 | locus YOR265W, strain rbl2, hits give low values 1 | locus YOR270C, strain vph1, hits give low values 0.976 | locus YOR290C, strain snf2, hits give low values 0.977 | locus YOR316C, strain cot1, hits give low values 1.01 | locus YPL051W, strain arl3, hits give low values 0.987 | locus YPL078C, strain atp4, hits give low values 0.981 | locus YPL106C, strain sse1, hits give low values 0.97 | locus YPL240C, strain hsp82, hits give low values 1 | [9] 1.01 | locus YPL256C, strain CLN2, hits give low values 1.04 | locus YPR119W, strain clb2, hits give low values 1 | locus YPR141C, strain kar3, hits give low values 1 | locus YPR163C, strain tif3, hits give low values 1.01 | locus YPR167C, strain met16, hits give low values 1.03 | strain wtn01, hits give low values 0.984

Cc1cc(S(=O)(=O)NCCNc2nccc(C(F)(F)F)n2)c(C)cc1Cl
inactive: locus YAL013W, strain DEP1, hits give low values 1.01 | [1] 1.02 | locus YCL061C, strain MRC1, hits give low values 1.01 | [2] 1.01 | locus YDL134C, strain PPH21, hits give low values 0.998 | [3] 0.933 | locus YEL061C, strain CIN8, hits give low values 1.02 | locus YGR078C, strain PAC10, hits give low values 1 | locus YGR229C, strain SMI1, hits give low values 1.02 | [4] 0.957 | locus YHR087W, strain rtc3, hits give low values 1.01 | [5] 1.01 | [6] 1 | [7] 0.991 | locus YLR058C, strain SHM2 (second series), hits give low values 1.02 | locus YLR085C, strain ARP6, hits give low values 1.01 | [8] 1.01 | locus YML094W, strain GIM5, hits give low values 0.992 | locus YMR219W, strain ESC1, hits give low values 1.01 | locus YMR263W, strain SAP30, hits give low values 0.921 | locus YNL153C, strain GIM3, hits give low values 1.02 | locus YNL298W, strain CLA4 (second series), hits give low values 0.982 | locus YNL322C, strain KRE1, hits give low values 1.01 | locus YNR030W, strain Alg12, hits give low values 1.02 | locus YOL006C, strain TOP1, hits give low values 1.02 | locus YPL055C, strain LGE1, hits give low values 1.01 | [9] 1.06 | locus YPR135W, strain CTF4, hits give low values 0.966
